Test results from PubChem BioAssay (NCATS).
“And” between values parts separate entries of the source, which are not always exact repeats. Identical values can stand only once. Inconclusive results are not listed. The source made the active and inactive calls. Unless noted, calls follow the shape of the dose curve; as a rule, active = well fitted curve in the direction sought with a large enough effect; inconclusive = small, poorly fitted or top-dose-only effect, or another doubt; inactive = no such curve, though single readings can be large; an effect the other way counts as inactive or inconclusive.

Legend:
[1] = target: Thyrotropin-releasing hormone receptor (Homo sapiens) (UniProt P34981); assay: qHTS for Small Molecule Agonists and Allosteric Enhancers of Human TRH Receptor: Validation Screen for Agonists (AID 493127;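 active = calcium activation more than 3 SD above the typical response in the agonist read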;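 also: intracellular calcium rise by fluo-8 fluorescence before TRH EC20 addition; 0% is about no effect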); settings: TRH receptor agonist cell assay; at 2 µM; stronger effect = higher value
Thyrotropin-releasing hormone receptor (Homo sapiens), sequence (P34981 whole entry, looked up): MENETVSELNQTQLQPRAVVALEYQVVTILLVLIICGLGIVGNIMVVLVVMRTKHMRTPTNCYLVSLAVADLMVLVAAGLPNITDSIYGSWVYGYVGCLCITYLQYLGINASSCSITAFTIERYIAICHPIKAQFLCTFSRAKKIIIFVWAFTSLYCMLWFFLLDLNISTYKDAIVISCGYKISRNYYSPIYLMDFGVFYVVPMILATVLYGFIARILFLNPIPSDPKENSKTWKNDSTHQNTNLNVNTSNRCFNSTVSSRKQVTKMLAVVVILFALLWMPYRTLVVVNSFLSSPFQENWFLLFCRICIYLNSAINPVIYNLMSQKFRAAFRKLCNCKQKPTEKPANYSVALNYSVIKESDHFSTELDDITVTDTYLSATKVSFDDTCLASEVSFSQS
In short: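 Compounds are added by online pintool to dye-loaded TRHR cells while fluorescence is recorded every second. A rise in calcium signal during the agonist read marks activation; a later 10 nM TRH addition (EC20) serves the separate enhancer mode.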

[2] = Nrf2 qHTS screen for inhibitors: Validation (AID 493153; active = well fitted inhibition curve with a large enough effect in the main read-out, with a control signal flat, not every such curve was filed as active); settings: A549 ARE-Fluc reporter, 18-24 h; viability change: measured here: cytotoxicity max response; luciferase luminescence, at 46.1 µM (top of the series)
In short: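 A549 ARE_Fluc, 5% FBS OPTI-MEM; cpd titration, 18-24 h, 37°C/5% CO2. Read 1: CellTiter-Fluor (Ex 405/Em 525), cytotox. Read 2: luciferase lum, Nrf2 activity.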

[3] = qHTS for Inhibitors of Cell Surface uPA Generation: Validation Assay (AID 493164); settings: mouse cells, plasminogen activation; series mostly up to 38.3 µM;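 also: RAW 264.7 macrophage cells exposed to compound for 18 h; 0% is about no effect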
In short: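 ATP-Lite luminescence read-out: ATP remains high when uPA activity-dependent LF translocation into the cytoplasm is blocked. RAW 264.7 cells, 18 h compound exposure at 37 C; 7-point titration, 2.45 nM to 38.3 uM final.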

[4] = target: Galactokinase (Homo sapiens) (UniProt P51570); assay: qHTS Validation Assay for Inhibitors of Human Galactokinase (GALK) (AID 493189); settings: purified human GALK enzyme activity, qHTS 7-point titration; series mostly up to 57.5 µM; also: 0% is about no effect
Galactokinase (Homo sapiens), sequence (P51570 whole entry, looked up): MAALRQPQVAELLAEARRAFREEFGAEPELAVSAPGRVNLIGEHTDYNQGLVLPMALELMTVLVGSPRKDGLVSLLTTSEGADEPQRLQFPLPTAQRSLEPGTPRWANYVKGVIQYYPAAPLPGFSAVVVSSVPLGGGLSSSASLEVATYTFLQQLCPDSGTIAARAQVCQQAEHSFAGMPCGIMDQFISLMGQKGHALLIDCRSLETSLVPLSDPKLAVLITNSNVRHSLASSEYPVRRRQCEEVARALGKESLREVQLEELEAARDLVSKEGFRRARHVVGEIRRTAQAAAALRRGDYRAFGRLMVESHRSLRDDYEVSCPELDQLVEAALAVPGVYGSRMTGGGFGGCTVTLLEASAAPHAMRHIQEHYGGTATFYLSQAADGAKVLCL
In short: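 GALK (5 nM) with 35 uM ATP and 100 uM galactose in HEPES pH8.0, MgCl2, NaCl, DTT, BSA; 1 h at room temperature. Residual ATP read by Kinase-Glo Plus luminescence after 10 min.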

[5] = Validation screen for small molecules that induce DNA re-replication in SW480 colon adenocarcinoma cells (AID 504364); settings: DNA re-replication phenotype (high-content imaging); series mostly up to 46.1 µM; also: 0% is about no effect
In short: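 Image-based qHTS: compounds were incubated with SW480 cells for 48 hr, nuclei stained with Hoechst, and per-nucleus fluorescence intensity scanned to flag cells with excess DNA content.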

[6] = target: Peptidyl-prolyl cis-trans isomerase NIMA-interacting 1 (Homo sapiens) (UniProt Q13526); assay: qHTS Validation Assay to Find Inhibitors of Pin1 (AID 504536; active = well fitted inhibition curve with a large enough effect in the polarisation, with a control signal flat, not every such curve was filed as active; the % refers to the polarisation;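 also: 0% = full Pin1 enzyme wells and -100% = no-enzyme wells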); settings: Pin1 fluorescence polarization peptide binding assay; series mostly up to 57.5 µM
Peptidyl-prolyl cis-trans isomerase NIMA-interacting 1 (Homo sapiens), sequence (Q13526 whole entry, looked up): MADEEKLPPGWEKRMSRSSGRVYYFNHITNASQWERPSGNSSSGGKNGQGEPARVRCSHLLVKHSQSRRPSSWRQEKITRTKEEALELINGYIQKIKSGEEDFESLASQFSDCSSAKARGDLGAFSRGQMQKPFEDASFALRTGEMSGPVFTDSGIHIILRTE
In short: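 Fluorescence polarization competition: compounds (titration) displace HiFluor-488-labeled Pin1-1b peptide from Pin1 (0.3 uM final) in pH 7.5 HEPES buffer with DTT, 10 min at room temperature; %Activity normalized to no-enzyme wells, curves fitted.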

[7] = target: Phosphoglycerate kinase, glycosomal (Trypanosoma brucei brucei) (UniProt P07378); assay: qHTS Validation Assay to Find Inhibitors of Phosphoglycerate Kinase (AID 504547); settings: enzymatic PGK inhibition, coupled luminescence read-out; series mostly up to 57.5 µM;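 also: control wells lack PGK and mark full inhibition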
Phosphoglycerate kinase, glycosomal (Trypanosoma brucei brucei), sequence (P07378 whole entry, looked up): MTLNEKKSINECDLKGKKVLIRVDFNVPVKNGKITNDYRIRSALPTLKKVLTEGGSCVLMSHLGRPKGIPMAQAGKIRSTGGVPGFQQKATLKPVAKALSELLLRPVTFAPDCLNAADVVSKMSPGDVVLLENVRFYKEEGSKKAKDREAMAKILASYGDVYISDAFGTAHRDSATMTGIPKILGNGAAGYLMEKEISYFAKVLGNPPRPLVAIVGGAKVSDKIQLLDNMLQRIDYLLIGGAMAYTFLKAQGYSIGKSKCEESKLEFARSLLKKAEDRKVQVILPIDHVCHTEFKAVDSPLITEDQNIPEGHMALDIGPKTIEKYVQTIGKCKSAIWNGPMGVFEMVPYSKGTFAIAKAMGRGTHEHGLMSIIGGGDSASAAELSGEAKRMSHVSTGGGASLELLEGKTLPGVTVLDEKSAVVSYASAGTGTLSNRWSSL
In short: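 Compounds are pinned into the substrate/PGK mixture, and GAPDH (100nM final) is added to start the reaction by producing 1,3-BPG. After 60 minutes at room temperature, Kinase-Glo Plus is added and luminescence is measured 10 minutes later.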

[8] = target: phosphoglycerate mutase (Leishmania major) (UniProt Q4Q090); assay: qHTS Validation Assay to Find Inhibitors of Phosphoglycerate Mutase (AID 504548); settings: biochemical enzyme activity; series mostly up to 57.5 µM; also: % is scaled to controls: 0 for no effect and ±100 for the full control effect
phosphoglycerate mutase (Leishmania major), sequence (Q4Q090 1-553): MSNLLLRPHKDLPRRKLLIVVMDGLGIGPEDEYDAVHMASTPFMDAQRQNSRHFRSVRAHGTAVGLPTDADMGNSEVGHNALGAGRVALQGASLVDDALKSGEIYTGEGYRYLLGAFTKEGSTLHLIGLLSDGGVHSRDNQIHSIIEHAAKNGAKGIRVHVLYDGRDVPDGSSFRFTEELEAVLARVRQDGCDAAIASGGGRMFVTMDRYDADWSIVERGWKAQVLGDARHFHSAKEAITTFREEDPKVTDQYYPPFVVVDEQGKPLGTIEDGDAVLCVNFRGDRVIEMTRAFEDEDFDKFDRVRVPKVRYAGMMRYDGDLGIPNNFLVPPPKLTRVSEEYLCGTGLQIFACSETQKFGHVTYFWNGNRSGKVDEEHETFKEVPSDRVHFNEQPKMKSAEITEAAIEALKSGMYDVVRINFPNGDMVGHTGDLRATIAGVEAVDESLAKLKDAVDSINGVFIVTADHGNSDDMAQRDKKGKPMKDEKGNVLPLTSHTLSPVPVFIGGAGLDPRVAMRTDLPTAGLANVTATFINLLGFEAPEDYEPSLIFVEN
In short: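 Lm PGAM at 1.25 nM final with substrate in 100 mM TEA pH 7.6, 5 mM MgCl2, 0.01% Tween-20; 45 min at room temperature. Kinase-GloPlus added, 10 min, end-point luminescence read.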

[9] = Inducers of the Endoplasmic Reticulum Stress Response (ERSR) in human glioma: Validation (AID 504836); settings: human glioma cells, ER stress response reporter; series mostly up to 38.3 µM; also: potency is read from the fitted curve at half-maximal effect; as to activation: 0% is about no effect
In short: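 Stably transfected U87-MG glioma cells carrying a GRP78-based luciferase sensor; 16 h compound incubation. Luminescence end-point read 10 min after Bright-Glo addition at room temperature.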

[10] = target: Ubiquitin carboxyl-terminal hydrolase 1 (Homo sapiens) (UniProt O94782); assay: Inhibitors of USP1/UAF1: Pilot qHTS (AID 504865); settings: purified USP1/UAF1, Ub-rhodamine cleavage fluorescence; series mostly up to 114 µM;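 also: rhodamine fluorescence freed from ubiquitin-rhodamine substrate followed over time; top concentration of the series differs between compounds; % is scaled to controls: 0 for no effect and ±100 for the full control effect; nearly all actives have a fitted effect of over 35% in size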
Ubiquitin carboxyl-terminal hydrolase 1 (Homo sapiens), sequence (O94782 whole entry, looked up): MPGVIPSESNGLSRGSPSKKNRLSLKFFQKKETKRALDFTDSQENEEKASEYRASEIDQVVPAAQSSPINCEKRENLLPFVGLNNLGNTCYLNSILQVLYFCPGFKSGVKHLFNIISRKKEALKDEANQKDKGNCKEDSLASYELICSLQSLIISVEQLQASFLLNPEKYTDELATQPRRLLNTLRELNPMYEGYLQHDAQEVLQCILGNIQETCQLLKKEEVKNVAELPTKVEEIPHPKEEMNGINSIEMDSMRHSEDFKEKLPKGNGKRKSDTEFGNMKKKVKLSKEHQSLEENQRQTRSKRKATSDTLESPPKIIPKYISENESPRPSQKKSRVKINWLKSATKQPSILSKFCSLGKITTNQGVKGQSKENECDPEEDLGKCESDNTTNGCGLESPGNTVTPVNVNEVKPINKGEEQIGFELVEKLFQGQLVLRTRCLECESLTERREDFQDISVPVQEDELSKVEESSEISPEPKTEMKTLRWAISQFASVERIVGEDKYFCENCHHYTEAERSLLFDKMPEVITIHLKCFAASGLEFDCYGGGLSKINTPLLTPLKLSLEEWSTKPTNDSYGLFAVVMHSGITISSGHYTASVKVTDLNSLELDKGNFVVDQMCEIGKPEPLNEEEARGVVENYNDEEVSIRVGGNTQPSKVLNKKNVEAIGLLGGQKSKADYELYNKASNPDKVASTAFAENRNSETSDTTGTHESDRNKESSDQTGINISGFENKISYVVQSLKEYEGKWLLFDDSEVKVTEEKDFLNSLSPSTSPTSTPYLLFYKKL
In short: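 USP1/UAF1 complex (1nM) preincubated with compound 15 min at room temperature, then Ub-Rho substrate (150nM final) added. Fluorescence read kinetically at 480/540 nm, 6 reads every 60 seconds. Buffer: 50mM HEPES pH 7.8, 0.5mM EDTA, 0.1 mg/ml BSA, 1mM TCEP, 0.01% Tween-20.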

[11] = qHTS for Inhibitors of ATXN expression: Validation of Cytotoxic Assay (AID 588349); settings: cytotoxicity counter-screen for ATXN expression inhibitors, cell viability; series mostly up to 57.1 µM; also: % is scaled to controls: 0 for no effect and ±100 for the full control effect
In short: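 Titrated compounds are added to cultured HEK293 cells, which are then held at 37 degrees C for 72 hr; loss of intracellular ATP, measured with CellTiter Glo, indicates toxicity.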

[12] = qHTS for Inhibitors of ATXN expression: Validation (AID 588378); settings: cell-based ATXN2 expression reporter assay, luminescence; series mostly up to 57.1 µM; also: nearly all actives have a fitted effect of over 75% in size; also: potency is read from the fitted curve at half-maximal effect
In short: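 Luminescence from an ATXN2-FFLuc reporter in HEK293 cells served as read-out after 24 h compound treatment at 37 degrees C; CellTiter-Fluor fluorescence was recorded first to assess viability.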

[13] = target: DNA dC->dU-editing enzyme APOBEC-3G (Homo sapiens) (UniProt Q9HC16); assay: qHTS for inhibitors of Vif-A3G interactions: Validation (AID 588379); settings: Vif-A3G protein interaction assay; series mostly up to 46.1 µM; also: 0% is about no effect
DNA dC->dU-editing enzyme APOBEC-3G (Homo sapiens), sequence (Q9HC16 whole entry, looked up): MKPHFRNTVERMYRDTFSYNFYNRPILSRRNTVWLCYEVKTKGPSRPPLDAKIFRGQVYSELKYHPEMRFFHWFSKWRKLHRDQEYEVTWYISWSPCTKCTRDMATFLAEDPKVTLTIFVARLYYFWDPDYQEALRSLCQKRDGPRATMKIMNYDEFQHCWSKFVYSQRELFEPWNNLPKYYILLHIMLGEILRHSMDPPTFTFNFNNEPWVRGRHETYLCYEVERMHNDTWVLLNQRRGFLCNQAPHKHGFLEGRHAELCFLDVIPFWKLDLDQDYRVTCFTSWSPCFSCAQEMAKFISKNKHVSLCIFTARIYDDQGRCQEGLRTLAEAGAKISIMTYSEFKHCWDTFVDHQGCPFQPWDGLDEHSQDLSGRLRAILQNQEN
In short: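 Yellow fluorescence (Ex 488, Em 500-530) of Vif-coexpressing HeLa A3G-eYFP cells, scanned by Acumen cytometer, reports blocked A3G degradation. Cells plated at 700/well overnight at 37 deg C before compound addition, then a further overnight compound incubation at 37 deg C.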

CC(C)Oc1cccnc1N(C)C1CCN(Cc2ccccc2)CC1
1.23%: viability change [2]
inactive: activation [1] 0% | outcome [2] | outcome [3] | outcome [4] | outcome [5] | outcome [6] | outcome [7] | outcome [8] | Potency [9] | Potency [10] | outcome [11] | Potency [12]

S=C(NC1CCCCC1)N1CCC(c2cnc[nH]2)CC1
-5.13%: viability change [2]
inactive: activation [1] 0.5% | outcome [2] | outcome [3] | outcome [4] | outcome [5] | outcome [6] | outcome [7] | outcome [8] | Potency [9] | Potency [10] | outcome [11] | Potency [12] | outcome [13]

CC1=NN=C(c2ccc(N)cc2)c2cc3c(cc2C1)OCO3
inactive: activation [1] 0.438% | outcome [2] | outcome [3] | outcome [4] | outcome [5] | outcome [6] | outcome [7] | outcome [8] | Potency [9] | Potency [10] | outcome [11] | Potency [12] | outcome [13]
-4.5%: viability change [2]

CCCN(CCC)C1CCc2ccc(O)cc2C1 (configuration not stated)
inactive: activation [1] -5.19% | outcome [2] | outcome [3] | outcome [4] | outcome [5] | outcome [6] | outcome [7] | outcome [8] | Potency [9] | Potency [10] | outcome [11] | Potency [12]
-3.98%: viability change [2]

NCc1cc(=O)[nH]o1
4.87%: viability change [2]
inactive: activation [1] -4.19% | outcome [2] | outcome [3] | outcome [4] | outcome [5] | outcome [6] | outcome [7] | outcome [8] | Potency [9] | Potency [10] | outcome [11] | Potency [12] | outcome [13]

CCCN(CCC)[C@@H]1CCc2ccc(O)cc2C1
2.19%: viability change [2]
inactive: activation [1] 0.938% | outcome [2] | outcome [3] | outcome [4] | outcome [5] | outcome [6] | outcome [7] | outcome [8] | Potency [9] | Potency [10] | outcome [11] | Potency [12] | outcome [13]

C[C@@H](N)Cc1cnc[nH]1
inactive: activation [1] 1.12% | outcome [3] | outcome [4] | outcome [5] | outcome [6] | outcome [7] | outcome [8] | Potency [9] | Potency [10] | outcome [11] | Potency [12] | outcome [13]

CNCCc1ccc(O)c(O)c1
0.688%: viability change [2]
inactive: activation [1] -0.25% | outcome [2] | outcome [3] | outcome [4] | outcome [6] | Potency [9] | Potency [10]

CC(C)(C)NCC(O)c1ccc(O)c(CO)c1 (configuration not stated)
inactive: Potency [9]

C/C=C(/C)C(=O)O[C@H]1C(C)=C2[C@H]([C@@H]1OC(=O)CCCCCCC)[C@@](C)(OC(C)=O)C[C@H](OC(=O)CCC)[C@@]1(O)[C@H]2OC(=O)[C@@]1(C)O
active: Potency [9] 0.0165 µM
inactive: outcome [3] | outcome [7] | outcome [8]

CC[C@@H]1C(=O)OC[C@@H]1Cc1cncn1C
inactive: outcome [4] | outcome [5]

Cc1cccc(-c2[nH]c(C(C)(C)C)nc2-c2ccc3nccnc3c2)n1
inactive: Potency [9]

CCCCc1ccc(C(=O)O)nc1
inactive: activation [1] 1.25% | outcome [3] | outcome [4] | outcome [5] | outcome [6] | outcome [7] | outcome [8] | Potency [9] | Potency [10] | outcome [11] | Potency [12] | outcome [13]

CC[C@@]1(O)C(=O)OCc2c1cc1n(c2=O)Cc2cc3ccccc3nc2-1
inactive: activation [1] -0.188% | outcome [3] | outcome [4] | outcome [5] | outcome [6] | outcome [7] | outcome [8] | Potency [9] | Potency [10] | Potency [12] | outcome [13]

Cc1c(C(=O)c2cccc3ccccc23)c2cccc3c2n1[C@H](CN1CCOCC1)CO3
active: Potency [12] 15.8 µM
inactive: activation [1] -3.25% | outcome [4] | outcome [5] | outcome [7] | outcome [8]

Cc1nc(-c2ccc(-c3ccc(C(=O)N4CCc5cc6c(cc54)C4(CCN(C)CC4)CO6)cc3)c(C)c2)no1
inactive: activation [1] 1.44% | outcome [4] | outcome [5] | outcome [13]

CC1=C(/C=C/C(C)=C/C=C/C(C)=C/C(=O)O)C(C)(C)CCC1
inactive: Potency [9]

CCN1CCc2nc(N)oc2CC1
inactive: Potency [9]

C[C@]12CCC3C(CC[C@H]4C[C@H](O)CC[C@]34C)C1CC[C@@H]2C(=O)CO (some centres not stated)
inactive: activation [1] 1.56% | outcome [3] | outcome [4] | outcome [5] | outcome [6] | outcome [7] | outcome [8] | Potency [9] | Potency [10] | outcome [11] | Potency [12]

c1ccc(CCCN2CCN(CCOC(c3ccccc3)c3ccccc3)CC2)cc1
-4.56%: viability change [2]
inactive: activation [1] 0.0625% | outcome [2] | outcome [3] | outcome [4] | outcome [6] | outcome [7] | outcome [8] | Potency [9] | Potency [10] | outcome [13]

CC(C)c1ccc2c(c1)c(SC(C)(C)C)c(CC(C)(C)C(=O)O)n2Cc1ccc(Cl)cc1
inactive: Potency [9]

C[N+]1(C)C2CCC1CC(OC(=O)C(CO)c1ccccc1)C2 (configuration not stated)
inactive: outcome [2] | outcome [3] | outcome [4] | outcome [5] | outcome [6] | outcome [7] | outcome [8] | Potency [9] | Potency [10] | outcome [11] | Potency [12]
9.4% and 1.15%: viability change [2]

CCCN1CCC[C@H](c2cccc(O)c2)C1
inactive: activation [1] 2.19% | outcome [2] | outcome [3] | outcome [4] | outcome [5] | outcome [7] | outcome [8] | Potency [9] | Potency [10] | outcome [11] | Potency [12]
1.24%: viability change [2]
